# Results filed as inconclusive are left out. The source made the active and inactive calls. The calls were made as follows, unless noted: active = hit-call score of the fitted dose curve at least 0.9, where 1 is the maximum; inconclusive = response in the unintended direction; inactive = score below 0.9.
# Tests used:
# [1] = Tanguay_ZF_120hpf_OTIC_legacy: (Legacy) Oregon State University Tanguay Lab 120 Hour Post-fertilization zebrafish Assay for Otic Vesicle Malformation (AID 2283639)
# Method in brief: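 Tropical 5D wild-type zebrafish embryos were exposed statically in sealed, foil-covered plates at 28C until 120 hpf, with 0.64% (vol/vol) DMSO final. Otic vesicle malformation was scored present/absent by brightfield microscopy, with DMSO as baseline.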
# [2] = Tanguay_ZF_120hpf_PE_legacy: (Legacy) Oregon State University Tanguay Lab 120 Hour Post-fertilization zebrafish Assay for Pericardial Edema (AID 2283640);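 as to AC50: potency for increased incidence of pericardial edema versus DMSO baseline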
# Method in brief: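 Tropical 5D wild-type zebrafish embryos were statically exposed until 120 hpf at 28C, with 0.64% DMSO final. Pericardial edema was scored by brightfield as present or absent; endpoints were not scored in dead embryos.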
# [3] = Tanguay_ZF_120hpf_BRAI_legacy: (Legacy) Oregon State University Tanguay Lab 120 Hour Post-fertilization zebrafish Assay for Brain Malformation (AID 2283641)
# Method in brief: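 Tropical 5D wild-type zebrafish embryos exposed statically until 120 hpf at 28C, 0.64% DMSO final, sealed and dark. Brain malformation scored present/absent by brightfield at 120 hpf; dead embryos excluded. Trimethyltin chloride 5uM positive control.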
# [4] = Tanguay_ZF_120hpf_SOMI_legacy: (Legacy) Oregon State University Tanguay Lab 120 Hour Post-fertilization zebrafish Assay for Somite Malformation (AID 2283647)
# Method in brief: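 Dechorionated Tropical 5D wild-type zebrafish embryos, one per well from 6 hpf, statically exposed at 28C to 120 hpf in 0.64% DMSO; somite malformation scored present/absent by brightfield; trimethyltin 5 uM positive control; dead embryos not scored.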
# [5] = Tanguay_ZF_120hpf_PFIN_legacy: (Legacy) Oregon State University Tanguay Lab 120 Hour Post-fertilization zebrafish Assay for Pectoral Fin Malformation (AID 2283648);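 also: each larva judged yes or no for fin defect by brightfield with dead larvae skipped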
# Method in brief: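 Tropical 5D wild-type embryos, dechorionated with pronase at 4 hpf, were placed singly in wells at 6 hpf and statically exposed until 120 hpf at 28C, sealed and dark, with 0.64% (vol/vol) final DMSO; pectoral fin malformation scored present/absent.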
# [6] = Tanguay_ZF_120hpf_CFIN_legacy: (Legacy) Oregon State University Tanguay Lab 120 Hour Post-fertilization zebrafish Assay for Caudal Fin Malformation (AID 2283649)
# Method in brief: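 Dechorionated Tropical 5D wild-type embryos, one per well from 6 hpf, static exposure to 120 hpf at 28C in 0.64% DMSO. Caudal fin malformation scored by brightfield as present/absent; not scored in dead embryos.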
# [7] = Tanguay_ZF_120hpf_PIG_legacy: (Legacy) Oregon State University Tanguay Lab 120 Hour Post-fertilization zebrafish Assay for Pigmentation Malformation (AID 2283650)
# Method in brief: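 Tropical 5D wild-type zebrafish embryos, dechorionated with pronase at 4 hpf, were exposed singly from 6 hpf to 120 hpf statically at 28C in sealed, dark plates with 0.64% DMSO; pigmentation scored present/absent by brightfield microscopy, fitted against DMSO.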
# [8] = read-out: solute carrier (SLC22A6), SLC22A6 (gene 9356); assay: LTEA_HepaRG_SLC22A6: Life Technologies and Expression Analysis (LTEA) Assay for solute carrier (SLC22A6) using HepaRG (AID 2283653; active = hit-call score of the fitted dose curve at least 0.9, where 1 is the maximum; inactive = score below 0.9); settings: mRNA level, 48 h; actives raise or lower the signal
# Method in brief: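 Differentiated HepaRG cells exposed 48 h in serum-free induction medium to 8 half-log concentrations, top 100 uM, in 0.5% DMSO; SLC22A6 mRNA by Fluidigm qRT-PCR normalized to ACTB, GAPDH, POLR2A, fitted bidirectionally versus DMSO.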
# [9] = Tanguay_ZF_120hpf_CIRC_legacy: (Legacy) Oregon State University Tanguay Lab 120 Hour Post-fertilization zebrafish Assay for Circulatory Malformation (AID 2283651)
# Method in brief: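 Tropical 5D wild-type embryos, dechorionated with pronase at 4 hpf, were placed singly in wells at 6 hpf and exposed statically at 28C to 120 hpf (0.64% DMSO final). Circulatory malformation was scored present/absent by brightfield microscopy.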
# [10] = read-out: kallikrein-3 (KLK3), KLK3 (gene 354); assay: LTEA_HepaRG_KLK3: Life Technologies and Expression Analysis (LTEA) Assay for kallikrein-3 (KLK3) using HepaRG (AID 2283652; active = hit-call score of the fitted dose curve at least 0.9, where 1 is the maximum; inactive = score below 0.9); settings: mRNA level, 48 h; actives raise or lower the signal
# Method in brief: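 Differentiated human HepaRG cells in serum-free induction medium exposed 48 h in duplicate, eight-point half-log series from 100 uM in 0.5% DMSO. KLK3 mRNA by qRT-PCR, normalised to ACTB, GAPDH, POLR2A; bidirectional fit versus DMSO.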
SMILES,AC50 [1],AC50 [2],AC50 [3],outcome [4],AC50 [5],outcome [6],AC50 [7],outcome [8],outcome [1],outcome [2],outcome [3],outcome [5],outcome [7],outcome [9],outcome [10]
COc1cc(C=O)ccc1O,59.2 µM (active),37.6 µM (active),44.7 µM (active),inactive,42.8 µM (active),inactive,45.9 µM (active),inactive,–,–,–,–,–,–,–
COc1cc(-c2nc(NC(=O)c3cc4cc(C)cc(C)c4n3CC(=O)O)sc2CCC2CCCCC2)c(OC)cc1Cl,–,–,–,inactive,–,inactive,–,–,inactive,inactive,inactive,inactive,inactive,inactive,–
C[Si]1(C)O[Si](C)(C)O[Si](C)(C)O[Si](C)(C)O1,–,–,–,inactive,–,inactive,–,–,inactive,inactive,inactive,inactive,inactive,–,–
CCNc1cccc(C)c1,–,–,–,inactive,–,inactive,–,–,inactive,inactive,inactive,inactive,inactive,inactive,–
O=C(OCCCCCOC(=O)c1ccccc1)c1ccccc1,–,–,–,inactive,–,inactive,–,–,inactive,inactive,inactive,inactive,inactive,inactive,–
CCCCCCCCCCO,–,–,–,inactive,–,inactive,–,–,inactive,inactive,inactive,inactive,inactive,inactive,–
Cc1cccc([N+](=O)[O-])c1C,–,–,–,inactive,–,inactive,–,–,inactive,inactive,inactive,inactive,–,inactive,–
O=c1[nH]cc(F)c(=O)[nH]1,–,–,–,inactive,–,inactive,–,–,inactive,inactive,inactive,inactive,–,–,–
CC1(C)CC(N=C=O)CC(C)(CN=C=O)C1 (stereo not drawn),–,–,–,inactive,–,inactive,–,–,inactive,inactive,inactive,inactive,inactive,inactive,–
OC[C@@H](O)[C@@H](O)[C@H](O)[C@H](O)CO,–,–,–,inactive,–,inactive,–,–,inactive,inactive,inactive,inactive,inactive,–,–
Cc1nc(C)nc(N2C[C@@H](C)N(c3ccnc([C@@H](C)O)n3)[C@@H](C)C2)n1,–,–,–,inactive,–,inactive,–,–,inactive,inactive,inactive,inactive,–,inactive,–
O=C(N[C@@H](Cc1ccccc1)[C@@H](O)C(=O)N1C[C@@H](O)[C@@H](O)C1)c1cc2cc(Cl)ccc2[nH]1,–,–,–,inactive,–,inactive,–,–,inactive,inactive,inactive,inactive,–,inactive,–
O=c1c(O)c(-c2ccc(O)c(O)c2)oc2cc(O)cc(O)c12,–,–,–,inactive,–,inactive,–,–,inactive,inactive,inactive,inactive,inactive,inactive,–
CC(=O)C(C)=CC1C(C)=CCCC1(C)C (stereo not drawn),–,–,–,inactive,–,inactive,–,–,inactive,inactive,inactive,inactive,inactive,inactive,–
COCCOC[C@H](CC1(C(=O)NC2CCC(C(=O)O)CC2)CCCC1)C(=O)Oc1ccc2c(c1)CCC2 (stereo partly drawn),–,–,–,inactive,–,inactive,–,–,inactive,inactive,inactive,inactive,inactive,inactive,–
Cc1cccc(Nc2cc(Cl)nc(SCC(=O)O)n2)c1C,–,–,–,inactive,–,inactive,–,–,inactive,inactive,inactive,inactive,inactive,inactive,–
CCOC(=O)CCC(=O)OCC,–,–,–,inactive,–,inactive,–,–,inactive,inactive,inactive,inactive,inactive,inactive,–
CCCCN(CCCC)CCCC,–,–,–,inactive,–,inactive,–,inactive,inactive,inactive,inactive,inactive,inactive,inactive,–
CCCCCCCC=O,–,–,–,inactive,–,inactive,–,–,inactive,inactive,inactive,inactive,inactive,inactive,–

SMILES,AC50 [1],AC50 [2],AC50 [3],outcome [4],AC50 [5],outcome [6],AC50 [7],outcome [8],outcome [1],outcome [2],outcome [3],outcome [5],outcome [7],outcome [9],outcome [10]
Cc1nc(-c2ccc3c(c2)CCN(CCC2CCC(NC(=O)/C=C/c4ccc(F)cc4)CC2)CC3)no1 (stereo not drawn),–,–,–,inactive,–,inactive,–,–,inactive,inactive,inactive,inactive,inactive,inactive,–
CCCCCC(=O)O,–,–,–,inactive,–,inactive,–,–,inactive,inactive,inactive,inactive,–,inactive,–
CN1CCN(Cc2cc(-c3ccc4[nH]c(=O)oc4c3)co2)[C@@H](c2ccc(F)cc2)C1,–,–,–,inactive,–,inactive,–,–,inactive,inactive,inactive,inactive,inactive,inactive,–
CN1CCCC1=O,–,–,–,inactive,–,inactive,–,inactive,inactive,inactive,inactive,inactive,inactive,inactive,inactive
Cc1cc(=O)[nH]c(=S)[nH]1,–,–,–,inactive,–,inactive,–,–,inactive,inactive,inactive,inactive,–,inactive,–
CCCCC(CC)COC(=O)CC(C(=O)OCC(CC)CCCC)S(=O)(=O)O (stereo not drawn),–,–,–,inactive,–,inactive,–,–,inactive,inactive,inactive,inactive,inactive,inactive,–
CCOc1ccc2c(c1)C(C)=CC(C)(C)N2,–,–,–,inactive,–,inactive,–,–,inactive,inactive,inactive,inactive,inactive,inactive,–
Cc1ccc2ncccc2c1,–,–,–,inactive,–,inactive,–,–,inactive,inactive,inactive,inactive,–,inactive,–
Cc1ccccc1Cl,–,–,–,inactive,–,inactive,–,–,inactive,inactive,inactive,inactive,–,inactive,–
O=C(O)Cc1ccccc1Nc1c(Cl)cccc1Cl,–,–,–,inactive,–,inactive,–,–,inactive,inactive,inactive,inactive,inactive,inactive,–
COc1cc(S(=O)(=O)O)c(C)cc1N=Nc1c(O)ccc2cc(S(=O)(=O)O)ccc12,–,–,–,inactive,–,inactive,–,–,inactive,inactive,inactive,–,–,–,–
CCCCCCCCCCCCCCCC,–,–,–,inactive,–,inactive,–,–,inactive,inactive,–,inactive,inactive,inactive,–
Cc1oc(-c2ccccc2)nc1CCOc1cccc2c1ccn2CCC(=O)O,–,–,–,inactive,–,–,–,–,inactive,inactive,inactive,inactive,inactive,inactive,–
Oc1ccc2c(c1)OC[C@@H](N1CCC(O)(c3ccc(F)cc3)CC1)[C@H]2O,–,–,–,inactive,–,inactive,–,–,inactive,inactive,inactive,inactive,–,inactive,–
CCCCCCCCCCC,–,–,–,inactive,–,inactive,–,inactive,inactive,inactive,inactive,inactive,–,inactive,inactive
Cc1ccc(C)c(C)c1,–,–,–,inactive,–,inactive,–,inactive,inactive,inactive,inactive,–,inactive,inactive,–
CC(=O)OCCOCCOCCOC(C)=O,–,–,–,inactive,–,inactive,–,–,inactive,inactive,inactive,inactive,–,inactive,–
CC(C)c1ccc(C(=O)N=C(N)N)cc1S(C)(=O)=O,–,–,–,inactive,–,inactive,–,–,inactive,inactive,inactive,inactive,–,inactive,–
CC1=C(/C=C/C(C)=C/C=C/C(C)=C/CO)C(C)(C)CCC1,–,–,–,inactive,–,inactive,–,–,inactive,inactive,–,inactive,inactive,inactive,–

# — PubChem BioAssay (EPA / NIEHS)
